Experimental data: PubChem BioAssay AID652042 (Broad Institute, 2013)
The whole screen tested about 1,100 compounds, of which about 350 (32%) were called active. The rule behind the calls is not given here. These entries were drawn from the full list. Measured potencies and affinities stand elsewhere.

Test: CEM21 lymphoblast cell cytotoxicity, dose response, cytotoxicity control for viral fusion inhibitor project, CellTiter-Glo luminescence, cherry-picked (AID 652042)
Details: CEM21 cells viability, CellTiter-Glo ATP luminescence, 24 h; series mostly up to 35 µM; activity change, negative = cytotoxicity: at the top concentration

Row | Compound | activity change, negative = cytotoxicity
1 | COc1ccc(S(=O)(=O)N2CCCCC2)cc1NC(=O)Cc1sc(C)nc1-c1ccc(F)cc1 | -10.2% (inactive)
2 | COc1ccc(S(=O)(=O)N2CCCCC2)cc1NC(=O)CCCOc1ccc(C)cc1 | -3.13% (inactive)
3 | COc1ccc(NC(=O)c2cc(CC(C)C)nc3ccccc23)cc1 | -6.15% (inactive)
4 | CC[C@@]12C(=O)N(c3cccc(F)c3)C(=O)N1[C@H](c1ccc(Cl)cc1)[C@@H]1C(=O)N(C3CCCCC3)C(=O)[C@@H]12 | -6.08% [at 16 µM] (inactive)
5 | Nc1ccc(-c2nc3ccc(C(=O)O)cc3s2)cc1 | -6.13% (inactive)
6 | COc1ccccc1CNC(=O)C[C@H]1C[C@@H]2c3cc(NC(=O)c4cccnc4)ccc3O[C@@H]2[C@@H](CO)O1 | 1.35% (inactive)
7 | COC(=O)c1c(C)oc(C)c1S(=O)(=O)NC(c1ccccc1)c1ccccc1 | -17.2% (inactive)
8 | COc1ccc(Nc2c(CCc3ccccc3)nc3nc(C)cc(C)n23)cc1 | -13.6% (inactive)
9 | Cc1cc(C)n2nc(NCc3cccc(Br)c3)nc2n1 | 2.96% (inactive)
10 | Cc1cc(Oc2ccc(C#N)cc2)nc(NCc2ccccc2)n1 | -6.37% (inactive)
11 | CCOc1ccc(C(C)=O)cc1COC(=O)c1ccccc1C(=O)N(C)Cc1ccccc1 | -12.8% (inactive)
12 | Clc1ccc(OCCN2CCN(c3ncnc4sccc34)CC2)cc1 | -22.9% (inactive)
13 | Cc1ccc(Cn2ncc3c(N4CCN(c5ccc(C)cc5)CC4)ncnc32)cc1 | -14.1% (inactive)
14 | O=C(COC(=O)c1cccc(S(=O)(=O)N2CCOCC2)c1)NCc1ccccc1 | 3.87% (inactive)
15 | CSc1ncccc1C(=O)OCC(=O)Nc1ccc(C)c(S(=O)(=O)N2CCOCC2)c1 | -3.73% (inactive)
16 | Cc1noc(C)c1S(=O)(=O)N(C)C[C@H]1Oc2ccc(NC(=O)Nc3ccccc3)cc2CC(=O)N([C@H](C)CO)C[C@H]1C | -4.33% (inactive)
17 | COc1ccc(S(=O)(=O)Nc2ccc3c(c2)CC(=O)N([C@H](C)CO)C[C@H](C)[C@H](CN(C)S(=O)(=O)c2ccccc2)O3)cc1 | -3.72% (inactive)
18 | C=CC[n+]1c(-c2ccc(OC)c(OC)c2)csc1NNC(=O)Nc1ccccc1 | -25.3% (inactive)
19 | C=C1CCN([C@@H](CC(C)C)C(=O)Nc2ccc(OC)cc2)S(=O)(=O)c2ccccc21 | 5.42% (inactive)
20 | Cc1nn(C)c(Cl)c1NC(=O)OCc1ccc(Cl)cc1Cl | -12% (inactive)
21 | O=C(Nc1ccc(Cl)cn1)C1CCCN1S(=O)(=O)c1cccc2ccccc12 (stereo unspecified) | -21.3% (inactive)
22 | CC(Cl)=CCn1c(NCCc2ccccc2)nc2c1c(=O)n(C)c(=O)n2C | -29.5% (inactive)

Row | Compound | activity change, negative = cytotoxicity
23 | CNc1nc2c(c(=O)n(C)c(=O)n2C)n1Cc1ccccc1 | -9.49% (inactive)
24 | O=C(N[C@@H]1CC[C@H](CCNS(=O)(=O)c2ccc(F)cc2)O[C@@H]1CO)C1CC1 | 0.073% (inactive)
25 | CCOC(=O)C1CCCN(Cc2nc(N)nc(Nc3ccc(OC)cc3)n2)C1 (stereo unspecified) | -12.6% (inactive)
26 | O=C(CN1C(=O)c2ccccc2S1(=O)=O)c1ccccc1Cl | -3.58% (inactive)
27 | C[C@H](CO)N1C[C@H](C)[C@H](CN(C)S(=O)(=O)c2ccc(F)cc2)Oc2ccc(NS(=O)(=O)c3ccccc3)cc2CC1=O | -5.45% (inactive)
28 | C[C@@H]1CN([C@H](C)CO)C(=O)c2cccc(NS(=O)(=O)c3ccc(F)cc3)c2O[C@@H]1CN(C)Cc1ccc(C(F)(F)F)cc1 | -11.4% (inactive)
29 | C[C@H]1CN([C@@H](C)CO)C(=O)c2cccc(NS(=O)(=O)c3ccc(Cl)cc3)c2O[C@@H]1CN(C)Cc1ccc(C(F)(F)F)cc1 | -13.6% (inactive)
30 | C[C@H](CO)N1C[C@H](C)[C@H](CN(C)S(=O)(=O)c2ccccc2)Oc2ccc(NS(=O)(=O)c3ccc(F)cc3)cc2CC1=O | -0.651% (inactive)
31 | C[C@H](CO)N1C[C@H](C)[C@H](CN(C)C(=O)Nc2ccccc2)Oc2c(NS(=O)(=O)c3ccc(F)cc3)cccc2C1=O | -3.16% (inactive)
32 | C[C@@H]1CN([C@H](C)CO)C(=O)c2cccc(NS(=O)(=O)c3ccc(Cl)cc3)c2O[C@H]1CN(C)CC1CCCCC1 | -2.85% [at 30 µM] (inactive)
33 | Cc1ccc(S(=O)(=O)Nc2ccc3c(c2)CC(=O)N([C@H](C)CO)C[C@H](C)[C@H](CN(C)S(=O)(=O)c2ccccc2)O3)cc1 | -9.65% (inactive)
34 | C[C@H]1CN([C@@H](C)CO)C(=O)c2cc(NS(C)(=O)=O)ccc2O[C@@H]1CN(C)Cc1ccc(Cl)c(Cl)c1 | -1.47% (inactive)
35 | Clc1ccc2c(c1)C(C1=NCCN1)c1ccccc1CS2 (stereo unspecified) | -15.6% (inactive)
36 | C[C@@H]1CN([C@@H](C)CO)C(=O)c2cc(NC(=O)c3ccccc3)ccc2O[C@@H](C)CCCCO[C@H]1CN(C)Cc1ccc(C(=O)O)cc1 | 1.47% (inactive)
37 | CC1CCC(NC(=O)CCn2ccc3cc(S(=O)(=O)N4CCCC4)ccc32)CC1 (stereo unspecified) | -18.3% (inactive)
38 | Cc1cc(C)c(S(=O)(=O)N2CCCCC2)cc1N(C)S(=O)(=O)c1ccc(Cl)cc1 | -16.3% (inactive)
39 | CC(=O)C1=C(C)N(Cc2ccc(Br)cc2)C(=S)NC1c1cccc(Cl)c1 (stereo unspecified) | -10.7% (inactive)
40 | COc1ccc(C2=Nn3c(nnc3-c3ccncc3)SC2)cc1 | -22% (inactive)
41 | C=CCN(Cc1ccc(OC)c(OC)c1)C(=O)c1cc2cc(F)ccc2[nH]1 | -19.6% (inactive)
42 | COc1ccc(-c2noc(CCCC(=O)O)n2)cc1 | 8.19% (inactive)
43 | COc1cccc(NC(=O)Nc2cccc(C(=O)O)c2)c1 | -5.58% (inactive)
44 | CN(C)c1ccc(O)c2c1CC1CC3[C@@H](N(C)C)C(=O)C(C(N)=O)=C(O)[C@]3(O)C(=O)C1=C2O (stereo partly specified) | -24.2% (inactive)

Row | Compound | activity change, negative = cytotoxicity
45 | CC1(C)CC2CC(C)(CN2S(=O)(=O)c2cccc(C(=O)OCC(=O)NC(N)=O)c2)C1 (stereo unspecified) | -6.27% (inactive)
46 | COc1ccccc1C(=O)NC(CCSC)C(=O)N1CCN(C/C=C/c2ccccc2)CC1 (stereo unspecified) | -15.2% (inactive)
47 | COCCn1c(=S)[nH]c2cc(C(=O)N3CCN(Cc4ccc5c(c4)OCO5)CC3)ccc2c1=O | -10.4% (inactive)
48 | CCCCCn1c(=O)[nH]c2cc(C(=O)N3CCN(Cc4ccc5c(c4)OCO5)CC3)ccc2c1=O | -15.4% (inactive)
49 | NC(=O)c1sc2nc3c(c(-c4cccs4)c2c1N)CCCCC3 | 4.65% (inactive)
50 | C[C@H](CO)N1C[C@H](C)[C@H](CN(C)S(=O)(=O)c2ccccc2)Oc2ncc(/C=C/c3ccccc3)cc2C1=O | -19.8% (inactive)
51 | C[C@H]1CN([C@@H](C)CO)C(=O)c2c(c3ccccc3n2C)-c2ccccc2CO[C@H]1CN(C)C(=O)CCC(F)(F)F | -16% (inactive)
52 | Cc1ccc(S(=O)(=O)N(C)C[C@@H]2Oc3ccc(NS(=O)(=O)c4c(C)noc4C)cc3CC(=O)N([C@H](C)CO)C[C@@H]2C)cc1 | 3.56% (inactive)
53 | CCOC(=O)[C@@H]1[C@H]2COc3ccc(Br)cc3[C@@H]2N2C(=O)N(c3ccccc3)C(=O)[C@@]12C | -5.89% (inactive)
54 | CC(C)(C)c1ccc(-n2ncc3c2CCCC3NC(=O)CN2CCCC2=O)cc1 (stereo unspecified) | -8.24% (inactive)
55 | Cc1cc(C(=O)NC2CCCc3c2cnn3-c2ccc(C(C)(C)C)cc2)nn1C (stereo unspecified) | -25% (inactive)
56 | CCC12CN(S(=O)(=O)c3ccc(C)cc3)CC(CC)(CN(S(=O)(=O)c3ccc(C)cc3)C1)C2=O | -6.76% (inactive)
57 | O=C(C[C@@H]1C/C=C/CC[C@@H](Cc2ccc(F)cc2)C(=O)O[C@H](c2ccccc2)CNC1=O)NCCO | 2.11% (inactive)
58 | CC[C@@]12C(=O)N(c3ccc(C)cc3)C(=O)N1[C@H](c1ccc(OC)cc1)[C@@H]1C(=O)N(C(C)(C)C)C(=O)[C@@H]12 | 4.19% (inactive)
59 | O=C(c1ccc2ncsc2c1)N1CCN(c2nc3ccccc3s2)CC1 | -1.8% (inactive)
60 | Cc1cc(CSc2ccccc2)ccc1NC(=O)c1ccc(CN2CCOCC2)cc1 | -22.6% (inactive)
61 | CCCOc1ccc2ccccc2c1/C=N/n1cnnc1 | -10.6% (inactive)
62 | COC(=O)C[C@H]1C=C[C@H](NC(=O)c2ccccn2)[C@@H](CO)O1 | -6.35% (inactive)
63 | CS(=O)(=O)N1CCN(c2ccccc2NC(=O)C(c2ccccc2)c2ccccc2)CC1 | -6.99% (inactive)
64 | C[C@@H]1CNC(=O)c2c(C(=O)N3CCN(c4ccccc4)CC3)ncn21 | 4.32% (inactive)
65 | O=C(N(Cc1ccccc1)c1ccccn1)C12CC3CC(CC(C3)C1)C2 | -12.9% (inactive)
66 | CCNC1CCC(Nc2ccnc3cc(Cl)ccc23)CC1 (stereo unspecified) | -10.5% (inactive)

Row | Compound | activity change, negative = cytotoxicity
67 | O=C(Nc1cccc(F)c1)c1cc(S(=O)(=O)N2CCC(C(=O)O)CC2)ccc1F | 4.19% (inactive)
68 | CC(C)OCCCn1c(=S)[nH]c2ccc(N3CCOCC3)cc2c1=O | -6.55% (inactive)
69 | Cc1ccc(C(=O)CN2C(=O)c3ccccc3S2(=O)=O)cc1 | 2.43% (inactive)
70 | O=C(Nc1ccccc1N1CCN(C(=O)c2ccccc2)CC1)c1ccc(Br)o1 | -14.8% (inactive)
71 | CCOC(=O)c1cccc(NS(=O)(=O)c2ccc(NC(C)=O)cc2)c1 | -14.2% (inactive)
72 | O=C(c1ccc(S(=O)(=O)Nc2ccc(F)cc2)cc1)N1CCN(C(=O)c2ccco2)CC1 | -14.6% (inactive)
73 | COc1cc2c(c(OCC(=O)NC(C)C)c1)C(=O)O[C@@H](C)CCCC(=O)CCCCC2 | -11.1% (inactive)
74 | Nc1c(Cl)cc2c(c1Oc1ccccc1)C(=O)c1ccccc1C2=O | -9.65% (inactive)
75 | CN(Cc1cccs1)c1ncnc2sccc12 | -3.99% (inactive)
76 | C[C@@H]1CN([C@H](C)CO)C(=O)c2cccc(NC(=O)c3ccncc3)c2O[C@H]1CN(C)CC1CCCCC1 | -4.35% (inactive)
77 | C[C@@H]1CN([C@H](C)CO)C(=O)c2cccc(NC(=O)c3ccncc3)c2O[C@@H]1CN(C)Cc1ccc(C(=O)O)cc1 | 10.9% (inactive)
78 | C[C@H]1CN([C@@H](C)CO)C(=O)c2cccc(NC(=O)c3ccncc3)c2O[C@@H]1CN(C)C(=O)Nc1cccc2ccccc12 | -0.319% (inactive)
79 | C[C@@H]1CN([C@H](C)CO)C(=O)c2cccc(NC(=O)C3CCCCC3)c2O[C@H]1CN(C)Cc1ccccc1 | -15.4% (inactive)
80 | CC(C)(C)c1ccc(-c2noc(CCC(N)=O)n2)cc1 | -3.94% (inactive)
81 | CCOc1ccc(N(CC(=O)NCCSCc2ccc(Cl)cc2)S(C)(=O)=O)cc1 | -10.1% (inactive)
82 | CCCN(CC(=O)Nc1ccccc1OC)C(=O)c1cccc(S(=O)(=O)NCc2ccccc2)c1 | -4.51% (inactive)
83 | COc1ccc(Cl)cc1NC(=O)CN(C1CCCCC1)S(C)(=O)=O | -3.12% (inactive)
84 | Cc1n[nH]c(C)c1S(=O)(=O)N(CC(=O)NC1CCCC1)c1ccc(C(C)C)cc1 | -9.43% (inactive)
85 | C#CCn1c(=O)c2c(ncn2C)n(C)c1=O | 5.78% (inactive)
86 | C=C1CCN([C@H](C(=O)OCc2cccc(C)c2)C(C)C)S(=O)(=O)c2ccccc21 | -17.6% (inactive)
